Compound activity as filed in PubChem BioAssay.
In the library only some 21% were active in any assay of this set; here they are far more common.
CHX counter – Cycloheximide Counterscreen for Small Molecule Inhibitors of Shiga Toxin. max response, %. 300,000 tested, 12% active. cell reporter, cycloheximide protein synthesis inhibition counterscreen; in the data active = max response mostly above about 13%, no sharp cut-off; inactive = mostly below about 14%; note: read at 38.3 µM for the half of the compounds with a filed dose
Shiga toxin inh – A qHTS for Small Molecule Inhibitors of Shiga Toxin; Vero cells, Shiga toxin protein synthesis inhibition reporter; 290,000 tested, 9.2% active; inhibition, % at 38.7 µM; in the data active = inhibition mostly above about 28%, no sharp cut-off; inactive = mostly below about 43%
Pf growth 96h – Primary qHTS for delayed death inhibitors of the malarial parasite plastid, 96 hour incubation; P. falciparum luciferase reporter growth, 96 h; Potency, µM (doses to about 28.7 µM), actives largely listed as inhibitors; 320,000 tested, 6.9% active; AID 504834, 2011
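Parasite growth measured via integrated firefly luciferase reporter in P. falciparum. Infected erythrocytes at 2% hematocrit, 0.05% parasitemia final were treated 96 hours at 37 C under 5% CO2, and luminescence was read.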
SARS PLP yeast – qHTS of Yeast-based Assay for SARS-CoV PLP; S. cerevisiae expressing SARS-CoV PLpro, growth rescue; Potency, µM (doses to about 32.9 µM), usual class: activators; 330,000 tested, 0.19% active; AID 485353, 2010; calls by dose curve; note: nearly all actives have a fitted effect of over 55% in size
Pf growth 48h – Primary qHTS for delayed death inhibitors of the malarial parasite plastid, 48 hour incubation; P. falciparum luciferase growth in erythrocytes, 48 h; 310,000 tested, 5.9% active; Potency, µM (titrated, usually from 28.7 µM), most hits filed as inhibitors
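Cell-based growth assay: transgenic P. falciparum expressing firefly luciferase, cultured in red cells within RPMI 1640 containing 0.5% w/v Albumax, 24 mM bicarbonate and gentamycin. A drop in luciferase activity indicates inhibition.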
NS1 function inh – qHTS Assay for Inhibitors of Influenza NS1 Protein Function; Potency, µM (doses to about 46.1 µM); 270,000 tested, 0.4% active; calls by dose curve; note: actives are rising curves; nearly all actives have a fitted effect of over 50% in size
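In this qHTS, NS1 from influenza A is expressed in budding yeast, where it slows growth. Cells are switched from glucose to 2% galactose medium (pH 6.0, -URA), treated with compound, and growth recovery is read at OD600.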
Hits are given with their value; – = inactive; ? = inconclusive; · = no result shown; [ ] = another dose, or the depositor's remark. Unless noted, calls come from the whole dose curve; as a rule, active = well fitted inhibition curve with a large enough effect; inconclusive = small, poorly fitted or top-dose-only effect, or another doubt; inactive = no such curve, though single readings can be large or run the other way.

SMILES	CHX counter	Shiga toxin inh	Pf growth 96h	SARS PLP yeast	Pf growth 48h	NS1 function inh
COc1cc(C)ccc1OCCCON1C(=O)CCC1=O	–	20	–	–	·	–
N#Cc1ccc(COC(=O)c2cnc3ccccc3n2)cc1	–	–	–	–	–	–
CCCC(=O)NCCc1cc(OC)c(OC)cc1Br	–	–	–	–	–	–
O=C(Nc1ccc2c(c1)CCC2)c1ncoc1-c1ccccc1F	27	–	–	–	–	–
COc1ccc(C(=O)C(CCCCC(CN(C)C)C(=O)c2ccc(OC)cc2)CN(C)C)cc1 (centres undefined)	–	–	9.3µM	–	10µM	–
Cc1cccc(NC(=O)[C@H](Cc2ccccc2)NC(=O)[C@@H]2Cc3ccccc3CN2)c1	15	–	–	–	–	–
Cn1c(=O)c2c(nc(NC3CCCC3)n2C)n(C)c1=O	25	–	–	–	–	–
CNC(=O)CSc1nc2[nH]ncc2c(=O)[nH]1	–	–	–	–	?	·
O=c1c(C=NCCN2CCNCC2)c(O)n(C2CCCCC2)c(=O)n1C1CCCCC1	–	–	?	–	13µM	–
O=c1c2ccccc2nc2sc(Nc3cccc(C(F)(F)F)c3)nn12	·	·	–	·	–	·
CCc1ccc(-c2csc(NC(=O)Oc3ccccc3)n2)cc1	24.8	192.6	11.7µM	–	–	–
COCCCNC(=O)C1=CCN(S(=O)(=O)c2ccc(OC)cc2)CC1	–	–	–	–	–	–
C[C@H](NC(=O)c1ccccc1Cl)C(=O)OC(C(=O)Nc1cc(C(F)(F)F)ccc1Cl)c1ccccc1 (some centres undefined)	–	–	8.3µM	–	·	–
O=C(/C=C/c1ccco1)Nc1ccccc1C(=O)O	–	–	?	–	–	–
COc1ccc([N+](=O)[O-])c(S(=O)(=O)c2ccccc2)n1	–	–	?	–	–	–
Cc1sc2nc3n(c(=O)c2c1C)Cc1ccccc1-3	34	77	–	–	–	–
Cc1ccc(-c2nnn(CC(=O)N(CC(=O)NC3CCCC3)c3cnc4ccccc4c3)n2)o1	–	–	9.28µM	–	?	–
CCN1C(=NCc2ccco2)N[C@@H](c2cccc(C(F)(F)F)c2)C(C(=O)OC)=C1C	–	–	–	–	?	–
C/C=C(/C)C(=O)O[C@@H]1[C@H](OC(=O)C=C(C)C)c2c(ccc3ccc(=O)oc23)OC1(C)C	–	–	?	–	?	–
COC(=O)c1ccc(NC(=O)c2cn(-c3cccc(C)n3)cn2)cc1	–	–	–	–	–	–
N#Cc1cn(-c2ccccc2)nc1-c1ccc2c(c1)OCCO2	24	64	–	–	–	–
NC(N)=NC(N)=Nc1ccc(O)cc1	–	–	–	–	?	–
Cc1c(NC(=O)CSc2ncccn2)c(=O)n(-c2ccccc2)n1C	–	–	–	–	–	·
Cc1ccc(OCC(=O)Nc2ccc(N3CCN(C(=O)c4ccc(C)cc4)CC3)cc2)cc1	–	–	–	–	–	–
COCCNCCCCOc1ccccc1-c1ccccc1	–	–	–	–	?	–
SMILES	CHX counter	Shiga toxin inh	Pf growth 96h	SARS PLP yeast	Pf growth 48h	NS1 function inh
C=CCn1c(C)cc(C(=O)CSc2n[nH]c(N)n2)c1C	27.5	–	–	–	·	–
Cc1occc1-c1nnc(SC(C)C(=O)Nc2ccccc2F)o1 (centres undefined)	·	·	–	–	–	·
COc1ccc(C2C=C(c3ccc(C)c(C)c3)Nc3ncnn32)c(OC)c1OC (centres undefined)	–	–	9.3µM	–	·	–
CC(=O)c1ccc(NCC2COc3ccccc3O2)c([N+](=O)[O-])c1 (centres undefined)	30.6	56.7	–	–	–	·
Cc1csc(=Nc2cccnc2)n1Cc1ccco1	–	–	?	–	–	·
CCN(CC)S(=O)(=O)c1ccc(NS(=O)(=O)CC23CCC(CC2=O)C3(C)C)cc1 (centres undefined)	–	–	?	–	–	–
O=C1CCCC2=C1C(c1ccc(O)c(O)c1)Nc1ccc3ncccc3c12 (centres undefined)	–	33	–	–	–	·
O=C(NC1(C(=O)NC2CCCC2)CCCCC1)c1ccc2c(c1)OCO2	–	–	9.3µM	–	–	–
CC1(c2ccccc2)CC(C)(C)n2c(O)c(C3=NC(=S)NC3=O)c3cccc1c32 (centres undefined)	–	–	–	–	–	–
Cc1ccc(N=C(N)N=C(N)N)cc1	–	–	?	–	9.28µM	–
Cc1ccc(C2CC(=O)Oc3cc(C)c(Cl)cc32)cc1 (centres undefined)	–	–	·	·	·	·
O=C(CCc1nnc2ccc(N3CCC4(CC3)OCCO4)nn12)NCc1ccccc1Cl	–	–	–	·	–	–
CC(C)CCn1c(CN2CCN(Cc3ccccc3)CC2)nc2c1c(=O)n(C)c(=O)n2C	–	–	?	–	4.7µM	–
O=C(NCC(=O)N(Cc1ccccc1)C(C(=O)NC1CCCC1)c1ccncc1)c1ccco1 (centres undefined)	20	–	?	–	?	–[9.22 µM]
